Assay results published in ChEMBL document CHEMBL3988442, “University of Dundee, Small-Polar-MMV Screening Library” (2021).
Among all 48,000 compounds or so, about 13,000 (27%) showed an effect of 50% or more. Some of the results follow.

Tested on: Wolbachia pipientis
Assay: Anti-Wolbachia Cell-Based Screen
Type: functional
Parameters: scale not given: in the data most compounds retested in dose-response had high values
Settings: 5 µM

Row | Structure (SMILES) | Percent Effect [%]
1 | Cc1nn(C)c(C)c1C(=O)NCc1cccnc1OC1CCCC1 | 2.821
2 | Cn1nc2c(cc1=O)CN(Cc1nnc(-c3ccc(F)cc3)o1)CC2 | -3.918
3 | CCC[C@@H]1CN(Cc2nnc(-c3cccc(F)c3)o2)C[C@H]1NC(C)=O | -4.818
4 | COc1nc2c(cc1C(=O)NCCc1nc3c(s1)CCC3)CCC2 | -9.23
5 | CN1CCC(C(=O)NCCC2CN(c3cnn(C)c(=O)c3)CCO2)CC1 (stereo not drawn) | 98.07
6 | Cc1noc(CNc2cccc(C(=O)N3CCCC(O)C3)c2)n1 (stereo not drawn) | 7.269
7 | Cc1ccnc(N2C[C@@H]3CC[C@H](C2)N(CC2CCC2)C3=O)n1 | 15.62
8 | O=C(Nc1cccc(C(F)(F)F)c1)N1CCN(CCn2ccnc2)CC1 | 2.864
9 | CCOc1ccc(S(=O)(=O)NCCc2ccc(N(C)C)cc2)cc1C | 13.74
10 | Cc1cc(C(=O)NC2CCN(c3ncccc3C#N)CC2)on1 | 2.44
11 | CCOCC(=O)N1CCC(Oc2ccc(Cl)cn2)CC1 | -5.53
12 | CCC1CCCN(C(=O)Cc2csc(-c3ncccn3)n2)C1 (stereo not drawn) | -10.41
13 | Cc1ccc(NC2(C(=O)NCc3c(C)n[nH]c3C)CCCC2)cc1 | 1.889
14 | O=C(C1CCOC1)N1CCN(CC(F)(F)F)c2ccccc21 (stereo not drawn) | 125.3
15 | Cc1ccc(N2CCCC3(CCN(C(=O)CC(F)(F)F)C3)C2)nn1 (stereo not drawn) | -9.607
16 | COCCN(Cc1ccc(F)cc1Cl)C(=O)c1c(C)noc1C | -7.474
17 | Fc1ccc(CN2CCCC3(COCCN(Cc4c[nH]nn4)C3)C2)cc1.O=C(O)C(F)(F)F.O=C(O)C(F)(F)F (stereo not drawn) | -5.043
18 | Fc1ccc2[nH]c(C3CCCN3CCCn3cccn3)nc2c1 (stereo not drawn) | -31.47
19 | CCOC(=O)N(C)C1CCN(Cc2csc(C)n2)CC1 | -9.858
20 | O=c1c(CN2CCOCC2)coc2ccc(Cl)cc12 | 14.49
21 | CC(C)NC(=O)CNC(C)COc1ccccc1 (stereo not drawn) | 2.359
22 | CCCn1ncc(C(=O)NC2CCN(CC3CCCO3)CC2)c1C (stereo not drawn) | 2.131
23 | O=C(CCc1ccccn1)N1CCCN(C(=O)CC2CCCC2)CC1 | 129.1
24 | O=C(c1ccccn1)N1C[C@@H]2CC[C@H](C1)N(C(=O)CCc1cccs1)C2 | -9.254
25 | Cc1nn(C)c(N(C)C)c1CNCc1cccnc1-n1cncn1.Cl | 6.556
26 | CN(CC1(C)COC1)C(=O)c1cc(-c2ccn(C)n2)nc2ccccc12 | 106.6

Row | Structure (SMILES) | Percent Effect [%]
27 | CCS(=O)(=O)N1C[C@@H](O)[C@H](N(C)Cc2ccc(F)cc2)C1 | 127.5
28 | O=C1[C@H]2CC[C@H](CN(C3CSCCSC3)C2)N1Cc1cscn1 | 1.539
29 | CCn1cc(NC(=O)NCCc2ccc3c(c2)OCCO3)cn1 | 126.5
30 | O=C(Cn1cnnn1)N1CCCCC1Cn1cccn1 (stereo not drawn) | -6.209
31 | CCOCc1ncn2c1CN(C(=O)c1ccoc1)CC2 | -9.138
32 | CCn1c(C)nnc1SCCNC(=O)CC1CCc2ccccc21 (stereo not drawn) | -3.198
33 | Cc1nc(CC(=O)N2CCCCC2c2ccn3ccnc3n2)cs1 (stereo not drawn) | -8.343
34 | Cc1ccc(N2CC[C@H]3C[C@H](C(=O)NCc4ccco4)O[C@H]3C2)nn1.O=C(O)C(F)(F)F | 108.4
35 | COCCNC(=O)[C@H]1C[C@@H]2CCN(c3nncs3)C[C@H]2O1.O=C(O)C(F)(F)F | -6.597
36 | COc1ccc(OC)c(NC(=O)N2CCCC2c2ccco2)c1 (stereo not drawn) | -3.414
37 | Cn1cnnc1C1CCCN(C(=O)NCCNc2ccccn2)C1 (stereo not drawn) | 14.43
38 | CCOc1ccccc1-n1c(C2CC2)n[nH]c1=O | 101.4
39 | O=C(Cc1ccccc1)C1CCCN(Cc2cncn2C2CCCC2)C1 (stereo not drawn) | -39.33
40 | Cc1ccc(CN2Cc3nnn(C)c3C(COCC3CC3)C2)s1.O=C(O)C(F)(F)F (stereo not drawn) | 100.2
41 | COc1cc(C(=O)NCC2(N(C)C)CCN(C)CC2)c2ccccc2n1 | 126.6
42 | COc1ccc(CCC(=O)N(C)CCN2CCOCC2)cc1OC | 6.913
43 | Cc1ccc(-c2ncc(CN3CCN(C(=O)N(C)C)CC3)s2)o1 | 25.76
44 | O=C(c1cccc2c1OCCO2)N1CCCCC1Cn1cccn1 (stereo not drawn) | 4.366
45 | Cn1nc(C#N)c2c1CN(C(=O)c1ccnnc1)CCC2 | -0.2276
46 | O=c1cc2c(nn1CN1CCN(c3cccc(Cl)c3)CC1)CCC2 | -5.597
47 | NC(=O)c1cc(C2CCCN(CCc3ccccn3)C2)n[nH]1 (stereo not drawn) | -3.119
48 | CC(C)NC(=O)CN(C)CC(=O)/N=c1/cc[nH]n1C(C)C1CC1 (stereo not drawn) | -11.27
49 | CNS(=O)(=O)CC(=O)N1CC2(CCCC2)c2c(F)cccc21 | -10.56
50 | CCc1cnc(CN(C(C)=O)C2CCN(CC3(O)CCCCC3)C2)o1 (stereo not drawn) | 86.51
51 | CC(C)CCc1noc(CN2CCCC(CNS(N)(=O)=O)C2)n1 (stereo not drawn) | -3.11
52 | CC(C)c1cc(C(=O)N2C[C@H]3CC[C@@H]2CN(Cc2cccnc2)C3)no1 | 0.5633

Row | Structure (SMILES) | Percent Effect [%]
53 | Nc1nc(SCc2ccc3c(c2)OCO3)ns1 | 92.69
54 | O=C1CCCN1CCc1nc(-c2ccsc2)no1 | 3.312
55 | Cc1nnc(CN(C)CC(=O)N2CCCC(C)CC2)n1C (stereo not drawn) | -6.061
56 | CN1CCCC(N2CCN(c3nc4ccccn4c3C#N)CC2)C1 (stereo not drawn) | 6.11
57 | Cc1ccc(N2CC[C@H]3O[C@@H](C(=O)N4CCCO4)CC[C@H]32)nn1.O=C(O)C(F)(F)F | 88.3
58 | COc1ccc(-c2n[nH]cc2CN(C)Cc2nccn2C)c(F)c1 | -1.077
59 | CC(C)N(C)CC(=O)NCC(Cc1ccc(F)cc1)C(N)=O (stereo not drawn) | 103.5
60 | CSc1ncccc1C(=O)NCCC(O)c1cc(C)oc1C (stereo not drawn) | -1.719
61 | O=S(=O)(C1CC1)N1CCc2ncnc(-c3ccc(F)cc3)c2CC1 | 10.52
62 | CNC(=O)C1CN(C(=O)c2ccccc2)Cc2cn(C)nc21 (stereo not drawn) | 107.7
63 | CCc1ccc(C(=O)NC2CCN(c3cnn(C)c3)C2=O)o1 (stereo not drawn) | 0.5002
64 | CN(C)CCNC(=O)c1ccc(OC2CCN(CC3CC3)CC2)c(Cl)c1 | 3.166
65 | Cc1cc2c(cc1Cl)C=CC1(CCN(C(=O)N3CCOCC3)CC1)O2 | 95
66 | CCC(O)(CNCc1ncc[nH]1)c1ccc(Br)cc1 (stereo not drawn) | -2.159
67 | CN(Cc1ccncn1)C(=O)CCc1[nH]nc2c1CCCC2 | 105.8
68 | Nc1nc(NCCc2[nH]nc3c2CCCC3)cc(N2CCOCC2)n1 | -17.88
69 | COCc1cc(CNC(=O)c2c(C)cc(C)[nH]c2=O)n[nH]1 | -6.309
70 | C1CCC(c2nnc3sc(C4CCCO4)nn23)C1 (stereo not drawn) | 107.8
71 | CC(C(=O)N1CCOCC1)S(=O)(=O)Cc1noc(C(C)(C)C)n1 (stereo not drawn) | -4.281
72 | Cc1nc(CCNC(=O)C2CCN(C(C)C)CC2)sc1Cl | 3.943
73 | COc1ccccc1-c1ccc(C2CCCN(C(C)=O)C2)nc1 (stereo not drawn) | 120.7
74 | COc1ccc(N2CCCN(C(=O)Cc3csc(C)n3)CC2)cc1 | -1.36
75 | Cc1nc(C)c2c(n1)CCN(Cc1nccn1C)CC2.O=C(O)C(F)(F)F | 102.7
76 | COC(=O)[C@H]1CN(C(=O)NC(C)C)CCN1C(=O)CSC | 4.68
77 | CC(NC(=O)CCCOc1ccccc1)c1nnc2n1CCCCC2 (stereo not drawn) | -1.101
78 | O=c1[nH]cc(N2CCOCC2)c(=O)[nH]1 | 76.31

Row | Structure (SMILES) | Percent Effect [%]
79 | Cc1nc(CNC(=O)NCCC2=CCCC2)oc1C | -10.48
80 | CNC(=O)CCc1cc(C)nc(C2CCN(C3CCCCC3)CC2)c1 | 132.7
81 | O=C(O)C(F)(F)F.O=C([C@H]1C[C@H]2OCC[C@H]2N(C(=O)c2ccccn2)C1)N1CCCCO1 | -2.538
82 | O=C(O)C(F)(F)F.O=C(c1cnccn1)N1CCCC2(CCN(Cc3ccsc3)CC2)C1 | 106.6
83 | Fc1ccccc1OC1CCN(CCn2cc3ccccc3n2)CC1 | 96.15
84 | COCc1noc(Cn2ccc3ccccc3c2=O)n1 | -17.57
85 | Cc1noc(CN(Cc2ccc3c(c2)OCO3)C2CCCC2)n1 | 3.676
86 | CN(C)[C@@H]1CN(C(=O)CCc2ccccc2)[C@@H]2CCCO[C@H]12.O=C(O)C(F)(F)F | 98.44
87 | OCc1csc(N2CCN(Cc3cccc(F)c3)CC2)n1 | -8.687
88 | Cc1ccc(NC2CCN(C(=O)CC3CCCO3)CC2)nn1 (stereo not drawn) | 6.763
89 | O=S(=O)(CCNC1CCc2ncnn2C1)c1ccc(Cl)cc1 (stereo not drawn) | 86.02
90 | COc1ccncc1NC(=O)C1(c2ccc(F)cc2)CCC1 | -2.782
91 | NC(=O)CN1CCC(NC(=O)N2CCCC2c2ccsc2)CC1 (stereo not drawn) | -19.01
92 | Cc1nc(=O)c2ccccc2n1C1=CCN(CC(=O)NC(C)C)CC1 | 121.8
93 | Cc1ccc(NCc2ccc(C#N)cc2)cc1-n1cnnn1 | 10.93
94 | COc1ccccc1CC1CCCN(C(=O)c2cn[nH]c2C)C1 (stereo not drawn) | -7.935
95 | COCCO[C@@H]1CCN(Cc2csc(C)n2)[C@H]1Cc1ccccc1.O=C(O)C(F)(F)F | -4.722
96 | Cc1nc(CNC(C(=O)N2CCOCC2)C(C)C)oc1C (stereo not drawn) | -5.352
97 | O=C(O)C(F)(F)F.O=S(=O)(C1CC1)N1Cc2[nH]nc(COCC3CC3)c2C1 | -8.849
98 | O=C(NCC(F)(F)F)C(c1cccnc1)N1CCCC1 (stereo not drawn) | -5.02
99 | Cc1cc(N2CCN(C(=O)c3cc(Cl)c[nH]3)CC2)nc(N)n1 | 3.543
100 | CN(Cc1cccc2ncccc12)C(=O)CCn1ccc(=O)[nH]c1=O | 10.3
101 | CCS(=O)(=O)N1CC[C@H]2C(=O)N(Cc3cccnc3)CCO[C@H]2C1.O=C(O)C(F)(F)F | -12.91
102 | Cc1csc(CNC(=O)NCC(O)c2ccc(F)cc2F)n1 (stereo not drawn) | -0.3867
103 | Cc1cnn(C2CN(Cc3nc(C(C)(C)C)no3)C2)c1 | -1.752
